Laboratory results as given in PubChem BioAssay (NCI).
The panel holds about 83,000 compounds, 20% with a hit somewhere; the sample as a whole holds those more often.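 Results are percent growth after 48 hours of single-concentration exposure. 100 means growth as in untreated cells, lower positive values show inhibition; negative values down to -100 show cell death.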 Values without a mark were called inactive. Active and inactive are the calls of the source. How the source made its calls: active means growth percent below 10; inactive means the rest.

These compounds were tested on MDA-MB-468 breast (assay: NCI-60 one-dose screen, 48 h (100 = growth as untreated, 0 = no growth, -100 = all killed)). Conditions: 10 µM unless noted.
For `NC(=Nc1ccc(N)cc1)C(N)=Nc1ccc(N)cc1`, the growth was 94.3%.
Work on `O=C(CSc1ccc(-c2nc3ccccc3[nH]2)cn1)N1CCN(c2ccccc2F)CC1` yielded a growth of 53.1%.
For `Nc1c(Br)cc(Br)c2c1[nH]c(=O)c1ccccc12`, the growth was -20.4% (active).
Compound `COC(=O)c1nc(-c2ccc(C)cc2)oc1S(=O)(=O)c1cccc(OC)c1` has a growth of 71.7%.
For `NC(=S)N/N=C/c1ccc(OC(=O)COc2cc(Cl)c(Cl)cc2Cl)cn1`, the growth was -0.374% (active).
Work on `CNC1=CC(=O)c2c(C(=O)OC)c(C)[n+]([O-])c(C)c2C1=O` yielded a growth of 34.7%.
Work on `CCCCSCC(=O)c1ccccc1` yielded a growth of 113%.
Work on `COc1cc2oc(-c3cccc(NC(=O)c4ccccc4)c3)cc(=O)c2c(OC)c1OC` yielded a growth of 84.2%.
Compound `CN(C)c1ccc(/C=C2\C=C(c3ccccc3)N(CCc3ccccc3)C2=O)cc1` has a growth of 98.2%.
For `COc1ccc(-c2cc(-c3cn(-c4cccc(Cl)c4)nc3-c3ccc(OC)cc3)[nH]c(=S)n2)cc1`, the growth was 39%.
With `Cc1cc2nc3c4cc(Cl)ccc4n(CC(=O)NCCN(C)C)c3nc2cc1C` the growth was 60.6%.
`O=C(c1ccc(O)c(Br)c1)c1ccc(O)c(Br)c1` showed a growth of 106%.
Work on `CC(C)(C)N1CCC1CN` (stereo not given) yielded a growth of 97.2%.
`O=C1CSC(c2ccccc2Cl)N1c1nnc(-c2ccncc2)o1` (stereo not given) gave a growth of 98.4%.
In the case of `NC(=S)N1N=C(c2ccccc2)CC1c1cn(-c2ccccc2)nc1-c1ccc(OCc2ccccc2)cc1` (stereo not given), the growth is reported as 102%.
